According to PubChem BioAssay AID2235 (The Scripps Research Institute Molecular Screening Center, 2010):
The campaign covered roughly 320,000 compounds. About 2,800 (0.88%) were called active. This is one part of a sample in which actives are shown more often than they occur.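 How the source made its calls: active means inhibition above the mean inhibition of all tested compounds plus 3 SD, computed separately for each screening campaign (cut at about 15% in these data); inactive means the rest.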

Target: Serine/threonine-protein phosphatase PP1-alpha catalytic subunit (Homo sapiens) (UniProt P62136)
Assay: inhibition of human PP1 catalytic subunit – biochemical, fluorescence, OMFP substrate, single point, counter-screen for PP5 inhibitor project, primary screen (AID 2235)
Conditions: purified PP1alpha, at 6.7 µM, active compounds read high

Serine/threonine-protein phosphatase PP1-alpha catalytic subunit (Homo sapiens), sequence (P62136 whole entry, looked up): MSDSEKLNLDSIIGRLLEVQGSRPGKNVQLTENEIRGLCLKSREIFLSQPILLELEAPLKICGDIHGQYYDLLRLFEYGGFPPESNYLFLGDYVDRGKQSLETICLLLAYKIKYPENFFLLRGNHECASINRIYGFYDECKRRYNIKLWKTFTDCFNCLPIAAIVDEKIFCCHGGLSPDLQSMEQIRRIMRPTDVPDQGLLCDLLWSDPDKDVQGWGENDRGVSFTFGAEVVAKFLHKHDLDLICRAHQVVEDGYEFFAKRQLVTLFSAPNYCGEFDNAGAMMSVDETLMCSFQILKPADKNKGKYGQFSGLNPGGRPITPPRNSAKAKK

| SMILES | inhibition |
| --- | --- |
| COCCNC(=O)c1ccccc1NS(=O)(=O)c1ccc(C)c([N+](=O)[O-])c1 | -0.54% (inactive) |
| Cc1nn(-c2ncc(C(F)(F)F)cc2Cl)c(=O)n1-c1ccccc1 | -0.83% (inactive) |
| COCCNC(=O)C1CCN(C(=O)C2CC(=O)N(c3ccc(C)cc3)C2)CC1 (configuration not stated) | -0.32% (inactive) |
| CCCCN(C)CCCNC(=O)c1cc(-c2cccs2)nc2ccccc12 | 1.01% (inactive) |
| CCOc1ccc2sc(NS(=O)(=O)c3ccc(N)cc3)nc2c1 | 1.47% (inactive) |
| O=[N+]([O-])c1ccccc1/C=N/n1c(COc2ccccc2)n[nH]c1=S | 19.8% (active) |
| COc1ccc(/C=N/NC(=O)Nc2ccc3nsnc3c2)c(OC)c1 | 15.8% (active) |
| O=C1/C(=C/c2cccs2)CCC1C1CCCC1 (configuration not stated) | -2.41% (inactive) |
| COCCN(CCOC)S(=O)(=O)c1ccc(C(=O)Nc2nc3c(s2)CCc2ccccc2-3)cc1 | 22.6% (active) |
| CCc1ccc(CNC(=O)C2CC(=O)N(CCc3ccc(C)cc3)C2)cc1 (configuration not stated) | -3.41% (inactive) |
| CC1CCCN(S(=O)(=O)c2ccc(C(=O)Nc3nnc(-c4ccncc4)o3)cc2)C1 (configuration not stated) | 7.97% (inactive) |
| O=C(NCc1ccccn1)c1ccc2nc(-c3ccco3)c(-c3ccco3)nc2c1 | 31.1% (active) |
| CC(=O)Nc1ccc(C(=O)NNC(=O)CCCCC(=O)NNC(=O)c2ccc(NC(C)=O)cc2)cc1 | -4.34% (inactive) |
| Cc1cc(N2C(=O)C(O)=C(C(=O)c3ccc(C)o3)C2c2ccc(OCc3ccccc3)cc2)no1 (configuration not stated) | 26.8% (active) |
| Cc1ccc(-c2cc(C(=O)NCc3cn(C)nc3C)c3cc(Br)ccc3n2)cc1 | 15.4% (active) |
| O=C(/C=C/c1cccc([N+](=O)[O-])c1)N1CCN(Cc2ccccc2)CC1 | 1.31% (inactive) |
| Cc1cc(N2C(=O)C(=O)/C(=C(/O)c3ccccc3)C2c2cccc(Br)c2)no1 (configuration not stated) | -4.18% (inactive) |
| Oc1c(Cl)cc(Cl)c(Cl)c1Cc1c(O)c(Cl)cc(Cl)c1Cl | 21% (active) |
| OC(CNCCc1ccc(Cl)cc1Cl)COc1ccccc1 (configuration not stated) | 10.6% (inactive) |
| COc1ccccc1NC(=O)CSc1nnc(C)n1CC1CCCO1 (configuration not stated) | -1.67% (inactive) |
| COc1cc2nc(Cl)nc(NCCO)c2cc1OC | -3.14% (inactive) |
| CCOc1ccc(-n2c(SCC(=O)Nc3ccc(OC)cc3)nc3sc4c(c3c2=O)CCN(C)C4)cc1 | 11.8% (inactive) |

| SMILES | inhibition |
| --- | --- |
| CCOC(=O)N1CCN(S(=O)(=O)c2cc3c(cc2C)NC(=O)CO3)CC1 | -2.81% (inactive) |
| Cc1cccc2cc(CN(C(=O)c3cccs3)c3ccccc3)c(=O)[nH]c12 | 1.24% (inactive) |
| C=CCn1c(=NC(=O)c2ccc(S(=O)(=O)N3CCCC3)cc2)sc2cc(NC(C)=O)ccc21 | 21.1% (active) |
| CSc1ncccc1C(=O)Nc1ccc2c(c1)OCO2 | -1.92% (inactive) |
| CCc1cccc(NC(=O)COC(=O)C2CCN(c3ccc(C(F)(F)F)cn3)CC2)c1 | 3.82% (inactive) |
| CC1=NN(c2ccccc2)C(=O)C1C(=O)c1ccc([N+](=O)[O-])cc1 (configuration not stated) | -1.75% (inactive) |
| CCC(=O)NC(=Nc1nc2ccccc2s1)NC(=O)CC | -4.21% (inactive) |
| CCOC(=O)c1c(S(=O)(=O)Nc2ccc(CN3CCC(C)CC3)cc2)c(C)n(C)c1C | 2.36% (inactive) |
| O=C(/C=C/c1ccco1)Nc1cccc(-c2nc3ccccc3[nH]2)c1 | -1.53% (inactive) |
| Cc1cc(S(=O)(=O)NCC(C)C)ccc1OCC(=O)NC1CC1 | -3.62% (inactive) |
| Cc1cc(C)cc(NC(=O)Cn2cnc3c(nnn3Cc3ccc(F)cc3)c2=O)c1 | 8.94% (inactive) |
| CCCCn1c(SCC(=O)N2CCC(C(=O)OCC)CC2)nc2cc(S(N)(=O)=O)ccc21 | -5.51% (inactive) |
| CCOc1cc(NC(=S)NCCCOC)c(OCC)cc1NC(=O)c1ccco1 | -3.32% (inactive) |
| C=CCOC(=O)C1=C[C@@H](c2ccc3c(c2)OCO3)C[C@@H](OCCCCO)O1 | 5.48% (inactive) |
| O=C(/C=C/c1ccco1)Nc1ccc(Oc2ccccc2)cc1 | 3.61% (inactive) |
| CC(=O)Nc1ccc(NC(=O)CSc2nnc(C3CC3)n2-c2ccccc2)cc1 | -2.45% (inactive) |
| OCCN(Cc1ccccc1)Cc1ccc(Cl)cc1 | 5.28% (inactive) |
| Cc1cccc(N(Cc2ccccc2)C(=O)c2ccccc2F)c1 | 0.11% (inactive) |
| CC(=O)c1ccc(N2C(=NC(=O)C(C)C)SC3CS(=O)(=O)CC32)cc1 (configuration not stated) | -3.39% (inactive) |
| Oc1ccccc1C1=NN(c2ccccc2)C(c2ccccc2)C1 (configuration not stated) | 0.4% (inactive) |
| Cc1onc(-c2ccccc2Cl)c1C(=O)N(Cc1ccc(N(C)C)cc1)C(C)C | 0.01% (inactive) |
| O=C(Nc1cccc(F)c1)c1cc(-c2ccco2)nc2ccccc12 | 17% (active) |

| SMILES | inhibition |
| --- | --- |
| CCCn1nc(C(=O)Nc2ccc3nc(C)sc3c2)c2ccccc2c1=O | -3.9% (inactive) |
| O=C(c1cn(-c2ccccc2)nc1-c1cccnc1)N1CCN(S(=O)(=O)c2ccccc2F)CC1 | -1.36% (inactive) |
| CC(C)Cn1c(N)c(C(=O)COC(=O)C2CCCN2C(=O)c2cccs2)c(=O)n(C)c1=O (configuration not stated) | 3.85% (inactive) |
| O=C(CN1C(=O)C2C3C=CC(C3)C2C1=O)NCC1COc2ccccc2O1 (configuration not stated) | 0.06% (inactive) |
| O=C(COC(=O)Cc1ccccc1F)NNC(=O)c1ccc(Cl)cc1 | -4.59% (inactive) |
| CCOc1cc(N2CCOCC2)c(OCC)cc1NC(=O)COc1cccc2cccnc12 | 2.8% (inactive) |
| CC(C)(C)c1ccc(Oc2ccc(N)cc2)cc1 | 1.18% (inactive) |
| CCOc1cc(/C=C2/N=C(c3ccc(C(C)(C)C)cc3)OC2=O)cc(Cl)c1OS(C)(=O)=O | 16% (active) |
| CCNS(=O)(=O)c1ccc(NC(=O)Nc2cccc(C(F)(F)F)c2)cc1 | 34.2% (active) |
| N#Cc1ccc(C(=O)OCC(=O)NC(=O)NC2CCCCC2)cc1 | 0.62% (inactive) |
| CN1C(=O)c2ccc(C(=O)Nc3ccc(Br)cn3)cc2C1=O | -4.13% (inactive) |
| OCCCN1c2ccccc2Nc2nnc(-c3ccccc3)cc21 | 21.4% (active) |
| CCN(CC)CCCNC(=O)CCc1ccccc1 | -3.5% (inactive) |
| CC(=O)N1CCN(CC(C)(C)NS(=O)(=O)c2ccc(C)cc2)CC1 | -0.49% (inactive) |
| Cc1ccc(OCC(=O)NCCCNC(=O)c2ccco2)cc1C | 2.4% (inactive) |
| CC(=O)c1cccc(NC(=O)COc2ccc(S(=O)(=O)N3CCOCC3)cc2)c1 | -2.4% (inactive) |
| O=C(CN1CCc2ccccc21)NC(c1ccccc1)c1ccccc1 | 17.5% (active) |
| O=C(Nc1ccc(F)cc1)N1CCCC(c2nc3c(nnn3Cc3ccccc3Cl)c(=O)[nH]2)C1 (configuration not stated) | 4.93% (inactive) |
| O=c1cc(O)nc(SCc2ccccc2Cl)[nH]1 | 3.47% (inactive) |
| CCOCCCNc1nc(-c2ccccc2)nc2ccccc12 | 3.36% (inactive) |
| CCN(CC(=O)Nc1cc(Cl)ccc1C)C(=O)CN1C(=O)NC2(CCCC2)C1=O | 0.75% (inactive) |
| C[N+](C)(C)CCOP(=O)([O-])OC[C@H](O)CO | -5.96% (inactive) |

| SMILES | inhibition |
| --- | --- |
| CSc1ccc(/C=N/NC(=O)c2cccc(Cl)c2)cc1 | -0.88% (inactive) |
| O=C(Nc1ccc(C(=O)O)cc1)/C(=C/c1ccc([N+](=O)[O-])cc1)NC(=O)c1ccccc1 | -0.04% (inactive) |
| CCO/N=C(/C)c1c(O)cc(-c2ccccc2)n(-c2ccccc2)c1=O | -2.6% (inactive) |
| CCCCCCCC[n+]1cccc(C(=O)N2c3c(nc(N)[nH]c3=O)NC(C)C2C)c1 (configuration not stated) | -2.25% (inactive) |
| COc1ccc(/C=C/C(=O)OCC(=O)NCc2cccs2)cc1OC | -2.5% (inactive) |
| CS(=O)(=O)c1ccc2c(c1)SC1=NC(=O)/C(=C/c3ccco3)C(=N)N12 | 24.5% (active) |
| C[C@H](NC(=O)[C@@H]1Cc2ccccc2CN1C(=O)OC(C)(C)C)C(=O)NC1CCCC1 | -1.9% (inactive) |
| C=CCn1c(=N)n(CC(O)COc2ccc(OC)cc2)c2ccccc21 (configuration not stated) | -0.92% (inactive) |
| COc1cc(C(C(=O)NC2CCCC2)N(Cc2ccccc2)C(=O)c2snc(C(N)=O)c2N)ccc1O (configuration not stated) | -0.55% (inactive) |
| COc1cc(/C=C/C(=O)OCC(=O)NC(=O)NCc2ccccc2)ccc1OCC#N | -4.2% (inactive) |
| COc1ccc(C(=O)NC2(C(F)(F)F)NC(=O)N(CCCc3ccccc3)C2=O)c(OC)c1OC (configuration not stated) | 1.31% (inactive) |
| O=C(Nc1ccc(C(=O)N2CCOCC2)cc1)Nc1cccc(C(F)(F)F)c1 | 0.27% (inactive) |
| COc1cc(C2C(C(=O)c3ccco3)=C(O)C(=O)N2c2cc(C)on2)ccc1OCc1ccccc1 (configuration not stated) | 13.9% (inactive) |
| CC(C)n1ncc2c(C(=O)Nc3ccc(CC#N)cc3)cc(C3CC3)nc21 | 0.77% (inactive) |
| Oc1ccc(C2Nc3cccc4cccc(c34)N2)cc1 | 30.9% (active) |
| CC(C)(C)OC(=O)N1CCC(NC(=O)c2[nH]cnc2C(=O)N[C@@H](Cc2ccccc2)C(=O)OCc2ccccc2)CC1 | 5.67% (inactive) |
| CON(C)S(=O)(=O)c1ccc2c(c1)NC(=O)C1CCCN21 (configuration not stated) | 5.21% (inactive) |
| O=C1CC(c2ccccc2)=NN1c1ccc([N+](=O)[O-])cc1 | 15.4% (active) |
| CN(C(=O)COC(=O)c1cc(-c2ccco2)nc2ccccc12)C1CCS(=O)(=O)C1 (configuration not stated) | 41.1% (active) |
| OCCNc1nc(Nc2ccc(Cl)c(Cl)c2)nc2ccccc12 | 23.4% (active) |
| Nn1c(SCc2ccccc2)nnc1C1CCCCC1 | -2.09% (inactive) |
